Test results as given in PubChem BioAssay (NCATS).
Results filed as inconclusive are left out. Entries that show only a call come without a potency. A number with no mark means an inactive call. Activity calls are given as the source filed them. The call rests on the fitted dose curve; in most records, active means well fitted inhibition curve with a large enough effect; inconclusive means small, poorly fitted or top-dose-only effect; inactive means flat fitted curve, though single readings scatter.

Test: P-glycoprotein substrates identified in KB-8-5-11 adenocarcinoma cell line, qHTS therapeutic library screen (AID 1346987); further: nearly all actives have a fitted effect of over 65% in size
Details: KB-8-5-11 (P-gp overexpressing) viability, CellTiter-Glo, 72 h; series mostly up to 44.5 µM
Outline: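 KB-8-5-11, a colchicine-selected P-gp-overexpressing KB-3-1 subline, was grown without colchicine for the assay. Cells were seeded at 500 cells/well, dosed in concentration-response and incubated 72 h at 37 degree C, 5% CO2. Viability was read by CellTiter-Glo luminescence.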
Potency means the concentration at half of the fitted maximal effect.

Row | SMILES | Potency | outcome | activity change, negative = cytotoxicity
1 | CC1(C)CC2C(C1)C(C)(O)C13CC1(COC3=O)C2O (centres undefined) | inactive | – | –
2 | C[C@@H]1CCC2C(C)(C)[C@H](O)CC[C@]2(C)[C@@]12Cc1c(O)cc3c(c1O2)CN([C@@H](CCC(=O)O)C(=O)O)C3=O (some centres undefined) | inactive | – | –
3 | Cc1c(C(=O)N2CCOc3ccc(-c4ccc(N)nc4)cc3C2)ccc(S(C)(=O)=O)c1F | 10.3 µM (active) | – | –
4 | CC(O)/C=C/C1(O)C2(C)COC1(C)CC(O)C2 (centres undefined) | inactive | – | –
5 | Cc1cc(C)c(CNC(=O)c2cc(-c3ccc(CN4CCOCC4)cc3)cc3c2cnn3C2CCCC2)c(=O)[nH]1 | inactive | – | –
6 | CC(C)c1cc(C(=O)N2CC[C@@H](NC(=O)C3CC3)C2)n[nH]1 | inactive | – | –
7 | O=C(NCc1ccccn1)Nc1nnc(-c2ccco2)o1 | inactive | – | –
8 | CN1C2CCC1CC(OC(=O)[C@H](CO)c1ccccc1)C2 (some centres undefined) | inactive | – | –
9 | CCC(=O)O[C@H]1C(C)(C)[C@H]([C@@H](O)C(=O)OC)[C@]2(C)C(=O)[C@@]1(O)[C@H]1O[C@]13C1CC(=O)O[C@@H](c4ccoc4)[C@]1(C)CCC32 (some centres undefined) | inactive | – | –
10 | NC1CCCCN(c2c(F)cc3c(=O)c(C(=O)O)cn(C4CC4)c3c2Cl)C1 (centres undefined) | inactive | – | –
11 | C[C@@H]1CN(Cc2ccccc2)C[C@H]1c1nc2c(cnn2C2CCOCC2)c(=O)[nH]1 | inactive | – | –
12 | C1CCC[C@H]2CCCN3CC[C@@H](CCCCCC[C@@H]4CCCN5CC[C@@H](CC1)O[C@@H]45)O[C@@H]23 | – | inactive [at 0.0709 µM] | –
13 | CC1CCC2(CO)C(C(=O)O)=CCCC2C1(C)CCc1ccoc1 (centres undefined) | inactive | – | –
14 | CCOc1ccc2nc(SCCN3CCOCC3)[nH]c2c1 | inactive | – | –
15 | CC1=C(C)C(=O)OC(C(C)C2CCC3C4CC=C5CC(OC6OC(COC7OC(CO)C(O)C(O)C7O)C(O)C(O)C6O)CC(O)C5(C)C4CCC23C)C1 (centres undefined) | inactive | – | –
16 | C/C=C/C=C/C=C/C(=O)OC1C=C(C=O)C(O)(C(=O)O)C2(C)CCCC(C)(C)C12 (centres undefined) | inactive | – | –
17 | CC(C)(C(=O)NCC(F)(F)C(F)(F)F)C(=O)NC1C(=O)Nc2ccccc2-c2ccccc21 (centres undefined) | 4.61 µM (active) | – | –
18 | CCN1CCN(Cc2ccc(NC(=O)Nc3ccc(Oc4cc(NC)ncn4)cc3)cc2C(F)(F)F)CC1 | inactive | – | –
19 | CC1(C)CC(NC(=O)C(=O)Nc2ccc(Br)cc2)CC(C)(C)N1 | inactive | – | –
20 | CCc1ccc(Cc2ccc3c(c2)[C@]2(OC3)O[C@H](CO)[C@@H](O)[C@H](O)[C@H]2O)cc1 | inactive | – | –

Row | SMILES | Potency | outcome | activity change, negative = cytotoxicity
21 | C=C1CCC2C(C)(C(=O)O)CCCC2(C)C1CC/C(=C\CO)CO (centres undefined) | inactive | – | –
22 | COc1ccc(CCC(=O)c2c(O)cc(O)cc2O[C@@H]2O[C@H](CO)[C@@H](O)[C@H](O)[C@H]2O)cc1 | inactive | – | –
23 | CC1(C)CC[C@]2(C(=O)O[C@@H]3O[C@H](CO)[C@@H](O)[C@H](O)[C@H]3O)CC[C@]3(C)C(=CCC4[C@@]5(C)C[C@@H](O)[C@H](O)[C@](C)(C(=O)O)C5CC[C@]43C)C2C1O (some centres undefined) | inactive | – | –
24 | O=C(O)c1ccc(OC2OC(CO)C(O)C(O)C2O)cc1 (centres undefined) | inactive | – | –
25 | Cc1nc2ccc(Oc3ccc(F)cc3)cc2c(=O)n1C[C@H]1CCCN(C(C)C)C1 | inactive | – | –
26 | O=C(/C=C/c1ccc(O)cc1)OC1[C@H](O)CC(O)(C(=O)O)C[C@H]1O (some centres undefined) | inactive | – | –
27 | C=CC(C)(C)c1[nH]c2ccccc2c1C[C@@H]1NC(=O)[C@H](Cc2c[nH]c3ccccc23)NC1=O | inactive | – | –
28 | COCCOc1cnc2ccn([C@H](C)c3nnc4c(F)cc(-c5cnn(C)c5)cn34)c(=O)c2c1 | inactive | – | –
29 | COC(=O)N(C)c1c(N)nc(-c2nn(Cc3ccccc3F)c3ncccc23)nc1N | inactive | – | –
30 | OC/C=C/C=C/[C@H]1Cc2cc(O)cc(O)c2O1 | inactive | – | –
31 | C=C1C[C@]23C[C@H]1CC[C@H]2[C@@]12CC[C@H](O)[C@@](C)(C(=O)O1)[C@H]2[C@@H]3C(=O)O | inactive | – | –
32 | O=C(OC[C@@]1(O)CO[C@@H](O[C@H]2[C@H](Oc3ccc(O)cc3)O[C@H](CO)[C@@H](O)[C@@H]2O)[C@@H]1O)c1ccc(O)cc1 | inactive | – | –
33 | C[C@@H]1O[C@@H](O[C@H]2[C@H](O)[C@@H](O)[C@H](O[C@H]3[C@H](O[C@H]4CC[C@@]5(C)C(=CC[C@@H]6C5CC[C@]5(C)[C@@H]7[C@H](C[C@@H]65)O[C@]5(CC[C@@](C)(CO[C@@H]6O[C@H](CO)[C@@H](O)[C@H](O)[C@H]6O)O5)[C@H]7C)C4)O[C@H](CO)[C@@H](O)[C@@H]3O)O[C@@H]2CO)[C@H](O)[C@H](O)[C@H]1O (some centres undefined) | – | – | 4.84% [at 9.29 µM]
34 | CS(=O)(=O)N(CC(=O)NCC1CC1)c1cc(C(F)(F)F)ccc1Cl | inactive | – | –
35 | C[C@H]1Oc2cc(cnc2N)-c2c(nn(C)c2C#N)CN(C)C(=O)c2ccc(F)cc21 | inactive | – | –
36 | C[C@@H]1C(=O)O[C@H]2[C@H](O)C34[C@H]5C[C@@H](C(C)(C)C)C36[C@@H](OC(=O)[C@@H]6O)O[C@@]4(C(=O)O5)[C@@]12O (some centres undefined) | inactive | – | –
37 | CC(=O)OC[C@@]12C(=O)C[C@@H](C)[C@]3(C[C@@H](c4ccoc4)O[C@H]3OC(C)=O)[C@H]1CCC[C@]21CO1 | inactive | – | –
38 | CC1=CC(=O)C(=C(C)C)CC2C1CCC2(C)O (centres undefined) | inactive | – | –
39 | CC(C)[C@H]1CC[C@@]2(O)COC(=O)[C@H]2[C@@H]1/C=C(\CO)C(=O)O | inactive | – | –
